According to the supplement of paper PMC8387472:
Counter-ions that a name gives are not always drawn. ± gives the standard deviation of the averaged measurements.

Each compound was assayed on mESC LDLR-Dup GFP reporter (SpCas9 MH-deletion repair) (assay: fraction of GFP+ cells relative to DMSO control (fold change); higher = more MH-deletion repair to in-frame LDLR (or more editing)). Conditions: 2 µM; 7 days post-transfection.
With `C/C(=C\C(=O)Nc1ccccc1C(=O)O)c1ccc2ccccc2c1` the “fraction of GFP+ cells” value was 0.984 ± 0.45. In the case of `O=c1[nH]c(=O)n(C2CCCO2)cc1F` (stereo unspecified), the “fraction of GFP+ cells” value is reported as 1.06 ± 0.28. With `O=C(O)c1cc(=O)[nH]c(=O)[nH]1` [Orotic acid (6-Carboxyuracil)] the “fraction of GFP+ cells” value was 0.847 ± 0.26. In the case of `C[C@H]1CNCCCN1S(=O)(=O)c1cccc2cncc(F)c12` [Ripasudil (K-115) hydrochloride dihydrate], the “fraction of GFP+ cells” value is reported as 1.31 ± 0.45. In the case of `Nc1nc(Nc2ccc(S(N)(=O)=O)cc2)nn1C(=O)c1c(F)cccc1F`, the “fraction of GFP+ cells” value is reported as 1 ± 0.15. With `O=c1ccn([C@@H]2O[C@H](CO)[C@@H](O)[C@H]2O)c(=O)[nH]1` [Uridine] the “fraction of GFP+ cells” value was 1.24 ± 0.54. With `Nc1nc(NC2CC2)cc(-c2cccc(Cl)c2Cl)n1` the “fraction of GFP+ cells” value was 0.918 ± 0.2. `CNNCc1ccc(C(=O)NC(C)C)cc1` [Procarbazine HCl] was tested, and the “fraction of GFP+ cells” value was 1.04 ± 0.053. In the case of `CN1CCN(c2ccc(Nc3ncc4cc(C#N)c(=O)n(C5CCCC5)c4n3)cc2)CC1`, the “fraction of GFP+ cells” value is reported as 0.705 ± 0.077. With `C[C@H](Oc1cc(-c2cnn(C3CCNCC3)c2)cnc1N)c1c(Cl)ccc(F)c1Cl` [(S)-crizotinib] the “fraction of GFP+ cells” value was 0.94 ± 0.18. For `CC(C)(O)[C@@H]1CC[C@](C)([C@H]2[C@@H](O)C[C@@]3(C)[C@@H]4C[C@H](O)[C@H]5C(C)(C)[C@@H](O)CC[C@@]56C[C@@]46CC[C@]23C)O1` [Cycloastragenol], the “fraction of GFP+ cells” value was 0.966 ± 0.08. `CO[C@H]1/C=C/O[C@@]2(C)Oc3c(C)c(O)c4c(O)c(c5c(nc6cc(C)ccn65)c4c3C2=O)NC(=O)/C(C)=C\C=C\[C@H](C)[C@H](O)[C@@H](C)[C@@H](O)[C@@H](C)[C@H](OC(C)=O)[C@@H]1C` [Rifaximin] was tested, and the “fraction of GFP+ cells” value was 0.938 ± 0.38. For `O=NN(CCCl)C(=O)NCCCl` [Carmustine], the “fraction of GFP+ cells” value was 1 ± 0.078. With `O=C(Nc1ccc(Cl)cc1)C1CCCN(C(=O)c2cccc(-c3ccco3)c2)C1` (stereo unspecified) the “fraction of GFP+ cells” value was 0.756 ± 0.13. With `CC(C)(C)OC(=O)Nc1ccc(-c2cc(C(=O)NCCCCCCC(=O)NO)no2)cc1` the “fraction of GFP+ cells” value was 0.902 ± 0.059. For `COc1c(N2CCNC(C)C2)c(F)cc2c(=O)c(C(=O)O)cn(C3CC3)c12` (stereo unspecified) [Gatifloxacin], the “fraction of GFP+ cells” value was 0.995 ± 0.12. In the case of `Cc1c(C)c2c(c(C)c1O)CCC(C)(COc1ccc(CC3SC(=O)NC3=O)cc1)O2` (stereo unspecified) [Troglitazone (CS-045)], the “fraction of GFP+ cells” value is reported as 1.34 ± 0.24. With `NC(=O)c1cccnc1` [Nicotinamide (Vitamin B3)] the “fraction of GFP+ cells” value was 1.74 ± 0.82. In the case of `Cc1cc([N+](=O)[O-])ccc1NS(=O)(=O)c1cc(Cl)ccc1Cl`, the “fraction of GFP+ cells” value is reported as 1.64 ± 0.13. In the case of `O=c1c(-c2ccc(O)cc2)coc2cc(O)ccc12` [Daidzein], the “fraction of GFP+ cells” value is reported as 0.115 ± 0.039. `O=C(O)CCCc1ccccc1` [Sodium Phenylbutyrate] was tested, and the “fraction of GFP+ cells” value was 0.708 ± 0.082. With `CCCC(CCC)C(=O)O` [valproic acid] the “fraction of GFP+ cells” value was 0.696 ± 0.13. In the case of `N#Cc1ccc(COC[C@H]2O[C@@H](n3c(NCc4ccc(Cl)c(Cl)c4)nc4c(N)ncnc43)[C@H](O)[C@@H]2O)cc1`, the “fraction of GFP+ cells” value is reported as 1.89 ± 0.17. For `Nc1nc(=O)c2c([nH]1)NC[C@H](CNc1ccc(C(=O)N[C@@H](CCC(=O)O)C(=O)O)cc1)N2C=O` [Calcium Levofolinate], the “fraction of GFP+ cells” value was 1.1 ± 0.47. `Cc1cnc(NC(=O)Nc2cc(Br)c(C)cc2OC[C@@H]2CNCCO2)cn1` was tested, and the “fraction of GFP+ cells” value was 1.14 ± 0.08. With `NC(=O)c1ccccn1` [Picolinamide] the “fraction of GFP+ cells” value was 1.08 ± 0.046.
